Measurements taken from PubChem BioAssay (NCATS).
Results filed as inconclusive are left out. Values without a mark were called inactive. Calls of active or inactive are those of the source. The call rests on the fitted dose curve; tested in HEK293 reporter line.

test: qHTS for Inhibitors of the Functional Ribonucleoprotein Complex (vRNP) of Lassa (LASV) Arenavirus: LASV Primary Screen - GLuc reporter signal (AID 1347082); settings: LASV minigenome vRNP, Gaussia luciferase reporter; series mostly up to 57.5 µM; activity change, negative = inhibition: at the top concentration; further: nearly all actives have a fitted effect of over 60% in size
On the % scale 0 is the no-effect control and ±100 the full control effect; potency means the concentration at half of the fitted maximal effect.

Row | SMILES | activity change, negative = inhibition | Potency
1 | COc1ccnc2[nH]cc(C(=O)C(=O)N3CCN(C(=O)c4ccccc4)C[C@@H]3C)c12 | -13.3% | 
2 | COc1ccc(-c2cc(=O)c3c(O)cc(O)c(-c4cc(-c5cc(=O)c6c(O)cc(OC)cc6o5)ccc4OC)c3o2)cc1 | 9.52% [at 24.7 µM] | 
3 | CCCCCOC(=O)Nc1nc(=O)n([C@@H]2O[C@H](C)[C@@H](O)C2O)cc1F (stereo partly specified) | -25.9% | 
4 | CC(=O)O[C@@]12CO[C@@H]1C[C@@H](O)[C@@]1(C)C(=O)[C@H](O)C3=C(C)[C@@H](OC(=O)[C@H](O)[C@@H](NC(=O)c4ccccc4)c4ccccc4)C[C@@](O)([C@@H](OC(=O)c4ccccc4)C12)C3(C)C (stereo partly specified) | -25.4% | 
5 | CC(=O)c1ccc[nH]1 | -19.6% [at 115 µM] | 
6 | C=C1C(C)C2C(Cc3ccccc3)NC(=O)C23C(OC(C)=O)C=CC(C)(O)CC(C)CC=CC3C1O (stereo unspecified) | 44.2% | 
7 | CC=CC(=O)N(CC)c1ccccc1C | 22.9% | 
8 | C[C@H]1CCC[C@@H](O)CCC/C=C/c2cc(O)cc(O)c2C(=O)O1 | -33.2% | 
9 | COC(=O)c1cc(O)cc(OC)c1Oc1cc(C)cc(O)c1C(=O)O | -28.9% | 
10 | CC[C@H]1OC(=O)[C@H](C)[C@@H](O[C@H]2C[C@@](C)(OC)[C@@H](O)[C@H](C)O2)[C@H](C)[C@@H](O[C@@H]2O[C@H](C)C[C@H](N(C)C)[C@@H]2O)[C@](C)(OC)C[C@@H](C)C(=O)[C@H](C)[C@@H](O)[C@]1(C)O | -5.45% | 
11 | COc1ccc(C2COc3cc(O)ccc3C2)c(OC)c1O (stereo unspecified) | -32.3% | 
12 | CC(=O)O[C@@H]1CC[C@@]2(C)[C@H](C1)[C@H](OC(C)=O)C[C@@H]1[C@@H]2C[C@H]2[C@@H]3CN4C[C@H](C)CC[C@H]4[C@H](C)[C@H]3CC[C@@]12O | 5.17% [at 24.7 µM] | 
13 | Oc1ccc([C@@H]2Oc3ccc(O)cc3[C@@H]3CCC[C@@H]32)cc1 | -37% | 
14 | CC(=O)O[C@H]1C(=O)[C@@]2(C)C([C@H](OC(=O)c3ccccc3)[C@]3(O)C[C@H](O)C(C)=C1C3(C)C)[C@]1(OC(C)=O)CO[C@@H]1C[C@H]2O (stereo partly specified) | -19.8% | 
15 | COC(=O)C1CC23C=CCN4CCC5(c6ccccc6NC15C2C)C43 (stereo unspecified) | -31.1% | 
16 | CNCCCCc1cnc(C)c2[nH]c3ccccc3c12 | -10.6% | 

Row | SMILES | activity change, negative = inhibition | Potency
17 | CC(=O)O[C@@]12CO[C@@H]1C[C@H](O)[C@@]1(C)C(=O)[C@H](O)C3=C(C)[C@@H](O)C[C@@](O)([C@@H](OC(=O)c4ccccc4)C12)C3(C)C (stereo partly specified) | -6.75% | 
18 | COc1ccc(-c2cc3ncc(C)n3c(Nc3ncccc3C(N)=O)n2)cc1OC | -18.4% | 
19 | Oc1ccc(C2CCN(c3ccnc4ccccc34)CC2)cc1O |  | 15.3 µM (active)
20 | COc1ccc(C2CC(=O)c3c(O)cc(O)cc3O2)cc1O (stereo unspecified) | -10.5% | 
21 | C[C@H]([C@@H](O)[C@@H](O)[C@@H](C)C(C)(C)C)[C@H]1CC[C@H]2C3CC[C@H]4C[C@H](OS(=O)(=O)O)[C@@H](OS(=O)(=O)O)C[C@]4(C)[C@H]3CC[C@]12C (stereo partly specified) | -10.7% | 
22 | CC(C)c1c(C(=O)Nc2ccccc2)c(-c2ccccc2)c(-c2ccc(F)cc2)n1CC[C@H](O)C[C@@H](O)CC(=O)O | -29.4% | 
23 | O=c1c(-c2ccc(O)cc2)coc2c(C3OC(CO)C(O)C(O)C3O)c(O)ccc12 (stereo unspecified) | 2.29% | 
24 | COc1cc2c(ccc3c4cc(OC)c(OC)cc4c[n+](C)c23)cc1O | -14.4% | 
25 | Cc1cnn(C)c1C(=O)Nc1cc(Nc2ccc3c(C=Cc4ccccn4)n[nH]c3c2)ccc1F |  | 21.7 µM (active)
26 | O=C1C=CC(O)(c2cc(=O)c3c(O)cc(O)cc3o2)C=C1 |  | 17.8 µM (active)
27 | CCCNC(=O)[C@H]1O[C@H]1C(=O)N[C@H](C(=O)N1CCC[C@@H]1C(=O)OC)C(C)CC (stereo partly specified) |  | 27.3 µM (active)
28 | O=C(O)C[C@H](O)C[C@H](O)C=Cc1c(C2CC2)nc2ccccc2c1-c1ccc(F)cc1 | -26.6% | 
29 | COc1ccc([C@@H]2CC(=O)c3c(O)cc(O[C@@H]4O[C@H](CO)[C@@H](O)[C@H](O)[C@H]4OC4O[C@@H](C)[C@H](O)[C@@H](O)[C@H]4O)cc3O2)cc1O (stereo partly specified) | -0.678% [at 24.7 µM] | 
30 | CC(=O)O[C@@]12CO[C@@H]1C[C@H](OC1OCC(O)C(O)C1O)[C@@]1(C)C(=O)[C@H](O)C3=C(C)[C@@H](OC(=O)[C@H](O)[C@@H](NC(=O)c4ccccc4)c4ccccc4)C[C@@](O)([C@@H](OC(=O)c4ccccc4)C12)C3(C)C (stereo partly specified) | 8.54% | 
31 | CN(C(=O)c1ccc(F)cc1C(F)(F)F)C1CCN(c2nnc(-c3ccnn3C)c3ccccc23)CC1 | -27.1% | 
